# Screen size: about 310,000 compounds; about 14,000 (4.5%) showed an effect of 50% or more. The effect is printed as a negative number. Only a selection was taken, and strong results are over-represented in it overall.
# Biological target: human ether-à-go-go-related gene (hERG) potassium channel (human, UniProt Q12809)
# Experiment: primary screen, population patch clamp on CHO cells stably expressing hERG; higher = less effect of the substance
# 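Further: peak tail current of the secondary pulse compared with the same well before compound.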
# human ether-à-go-go-related gene (hERG) potassium channel, sequence (Q12809 whole entry, looked up): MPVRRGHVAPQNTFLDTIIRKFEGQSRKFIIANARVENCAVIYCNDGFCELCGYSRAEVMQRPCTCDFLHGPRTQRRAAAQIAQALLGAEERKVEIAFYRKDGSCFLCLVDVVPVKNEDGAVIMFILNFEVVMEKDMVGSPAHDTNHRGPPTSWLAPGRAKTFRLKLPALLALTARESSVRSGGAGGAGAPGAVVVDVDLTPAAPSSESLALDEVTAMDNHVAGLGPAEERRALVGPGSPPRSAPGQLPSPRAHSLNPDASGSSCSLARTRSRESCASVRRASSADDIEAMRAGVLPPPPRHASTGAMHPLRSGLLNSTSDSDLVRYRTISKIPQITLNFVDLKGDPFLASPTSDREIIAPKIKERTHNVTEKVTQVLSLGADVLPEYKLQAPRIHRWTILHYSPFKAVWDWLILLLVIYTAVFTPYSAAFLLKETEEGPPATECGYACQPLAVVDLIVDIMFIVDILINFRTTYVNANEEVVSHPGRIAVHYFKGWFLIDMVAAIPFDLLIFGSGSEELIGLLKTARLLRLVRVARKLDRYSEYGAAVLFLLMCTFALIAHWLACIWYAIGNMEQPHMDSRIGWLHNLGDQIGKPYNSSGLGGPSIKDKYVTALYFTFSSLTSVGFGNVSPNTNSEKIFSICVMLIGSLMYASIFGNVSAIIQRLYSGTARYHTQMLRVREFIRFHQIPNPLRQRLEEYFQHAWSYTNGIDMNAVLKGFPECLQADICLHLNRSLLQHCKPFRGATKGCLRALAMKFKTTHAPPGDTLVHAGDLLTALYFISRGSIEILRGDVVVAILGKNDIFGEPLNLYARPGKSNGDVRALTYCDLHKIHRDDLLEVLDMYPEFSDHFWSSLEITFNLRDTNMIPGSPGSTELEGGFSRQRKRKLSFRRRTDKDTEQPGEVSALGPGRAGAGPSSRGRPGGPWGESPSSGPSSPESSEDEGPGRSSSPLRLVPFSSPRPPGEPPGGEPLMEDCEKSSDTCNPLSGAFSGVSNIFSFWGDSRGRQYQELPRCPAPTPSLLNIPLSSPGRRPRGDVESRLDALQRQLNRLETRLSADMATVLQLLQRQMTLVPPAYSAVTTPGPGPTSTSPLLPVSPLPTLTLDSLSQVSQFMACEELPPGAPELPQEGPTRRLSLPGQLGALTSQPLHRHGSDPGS
row,SMILES,"hERG current change (%, negative = inhibition) at 10uM [%]"
1,CCc1ccc(NC(=O)c2ccc(C3SCC(=O)N3CCc3ccccc3)cc2)cc1 (stereo not drawn),6.22
2,COc1cccc(C(=O)C2CCCN(Cc3cn(CC(N)=O)c4ccccc34)C2)c1 (stereo not drawn),-53
3,Cc1noc(C)c1S(=O)(=O)N1CCC(C(=O)N2CCN(c3ccc(F)cc3)CC2)CC1,-41.4
4,COc1ccc([C@H]2CC(=O)C=C(c3ccc(Cl)cc3C)C2)cc1,4.03
5,COC(C(=O)N/N=C(\C)CC(=O)Nc1ccc(N(C)C)cc1)c1ccccc1 (stereo not drawn),15.3
6,CC12CCC(C(=O)N(CCCCN3CCN(Cc4ccccc4)CC3)C1=O)C2(C)C.Cl (stereo not drawn),-45.2
7,COc1ccc(N2CCN(C(=O)C3CCCN(S(=O)(=O)c4ccc(F)cc4)C3)CC2)cc1 (stereo not drawn),-39.2
8,Cc1nnc(NC(=O)c2csc3c2CCC(C)C3)s1 (stereo not drawn),13.9
9,CN(Cc1nc2ccccc2[nH]1)Cc1nc(CC2CC2)no1,-14.5
10,Cc1ccc(Cn2c(SCC(=O)NCC3CCCO3)nc3c2c(=O)n(C)c(=O)n3C)cc1 (stereo not drawn),-28.4
11,CCC(NC(=O)c1ccccc1NC(=O)c1ccccc1)C(=O)OC (stereo not drawn),11.3
12,O=C(CC1CCCC1)Nc1cc(C(F)(F)F)ccc1-n1cncn1,-10.4
13,Br.Cc1ccc(Nc2nc(-c3c(C)nc4ccccn34)cs2)cc1,-62.7
14,COc1ccc(CCC(C)NCc2ccccc2OC)cc1 (stereo not drawn),-40.4
15,Clc1ccc(-c2ncc3ccccn23)cc1,-4.95
16,CN1CCN(c2ccccc2NC(=O)c2cccc([N+](=O)[O-])c2)CC1,-80.1
17,COc1ccc(CN2C3CCC2CC(NC(=O)c2cc(OC)c(OC)c(OC)c2)C3)cc1 (stereo not drawn),-31.6
18,O=S(=O)(c1ccc(OCC(O)CN2CCC(Cc3ccccc3)CC2)cc1)N1CCOCC1 (stereo not drawn),-44.4
19,O=CN1CCN(C(C(=O)NC2CCCC2)c2ccc(Cl)cc2)CC1 (stereo not drawn),-14.8
20,CCOC(=O)C1(Cc2cccc(OC)c2)CCN(Cc2ccc(C)s2)CC1,-67.1
21,O=C(NC(=S)Nc1cccnc1Cl)c1ccc(Cl)cc1,15.5
22,O=C(NCCO)c1cc2cc(Cl)cc(Cl)c2oc1=O,-3.65
23,CCCCN(CCCC)S(=O)(=O)c1ccc(NC(=O)CN2CCOCC2)cc1,-53.6
24,CC(C)(C)C(=O)NC(NC(=O)C(C)(C)C)c1ccc([N+](=O)[O-])cc1,8.18

row,SMILES,"hERG current change (%, negative = inhibition) at 10uM [%]"
1,O=C(COc1ccc2ccccc2c1)NCCNC(=O)COc1ccc2ccccc2c1,17.2
2,Cc1nnc(NC(=O)CSc2ccc([N+](=O)[O-])cn2)s1,17.9
3,CCN=c1sc2ccccc2n1CC(O)COc1ccccc1 (stereo not drawn),-44
4,Cc1n[nH]c(=S)n1-c1cccc(Cl)c1,19.7
5,O=C(CCn1c(=O)[nH]c2ccccc2c1=O)N1CCN(c2cccc(C(F)(F)F)c2)CC1,-43
6,COc1ccccc1CNS(=O)(=O)c1ccc(C)cc1,7.04
7,O=C1c2ccccc2S(=O)(=O)c2cc(C(=O)N3CCCC3)ccc21,-1.93
8,CCCn1c2ccccc2c2cnn(CC(=O)NCCCN3CCCC(C)C3)c(=O)c21 (stereo not drawn),-70.8
9,CN(C)S(=O)(=O)c1cccc(C(=O)NCc2ccco2)c1,10.7
10,O=[N+]([O-])c1cccc(-c2ccc(C(=S)N3CCN(c4ccc(F)cc4)CC3)o2)c1,2.61
11,Cc1cc(C)n2nc(SCc3nnc(SCc4ccccc4Cl)s3)nc2n1,9.19
12,O=C(COC(=O)c1cccc(-n2cnnn2)c1)c1ccccc1,-4.63
13,CN(C)S(=O)(=O)c1cccc(NC(=O)COC(=O)CNC(=O)c2cccc([N+](=O)[O-])c2)c1,-39.6
14,Cc1cc(/C=N/NC(=O)c2ccc(O)cc2)c(C)n1C1CC1,20.4
15,Cc1ccccc1N1CCN(CC(=O)Nc2ccccc2C(=O)NC2CC2)CC1,-62.4
16,Cc1ccc(-n2c(SCC(=O)Nc3ccc4cn[nH]c4c3)nnc2-c2ccco2)cc1,-62.4
17,CCN(CC(=O)Nc1c(F)cccc1F)C(=O)Cc1csc(-c2ccc(OC)c(OC)c2)n1,-2.82
18,Cn1c(=O)n(CCOc2ccc(Cl)cc2Cl)c2ccccc21,-2.26
19,CN1CCN(S(=O)(=O)c2cccc(C(=O)N3CCN(c4ccccc4F)CC3)c2)CC1,-0.195
20,CC(C)C[NH+]=c1cc(-c2ccccc2)oc2ccc(Cl)cc12.F[B-](F)(F)F,-87.4
21,COc1ccc(C(=O)c2c[nH]c(C(=O)NCCCn3ccnc3)c2)cc1,0.775
22,O=C(CC12CC3CC(CC(C3)C1)C2)NC(=S)N1CCCCC1,26.6
23,Cc1cc(NC(=O)C23CCC(C)(C(=O)O2)C3(C)C)no1 (stereo not drawn),12
24,O=c1c2[nH]c3ccc(Cl)cc3c2ncn1CCN1CCCCC1,-68

row,SMILES,"hERG current change (%, negative = inhibition) at 10uM [%]"
1,COc1cc2ccccc2cc1C(=O)NNC(=O)c1ccccc1O,7.31
2,CC1=C(C(=O)Nc2cccc(C(=O)NC3CCCCC3C)c2)SCCO1 (stereo not drawn),-17.8
3,CCCCc1nc2ccccc2[nH]1,14.2
4,C/C(=N\NC(=S)NCC(C)(C)C)c1cc(F)cc(F)c1O,17.2
5,CCOc1ccc(NC(=O)C(C)Oc2ccc(C#N)cc2)cc1S(=O)(=O)N1CCCC1 (stereo not drawn),-62.1
6,Cc1ccc(-c2nnc(OCC3CCCO3)c3ccccc23)cc1 (stereo not drawn),-65.2
7,O=c1cc(CO)occ1OCc1c(F)cccc1Cl,9.21
8,COc1ccc(Nc2nc(-c3cccs3)nc3ccccc23)cc1S(=O)(=O)N1CCOCC1,-17.5
9,CCCN(CCC)CCNC(=O)C1CCN(Cc2nc(-c3ccc(Cl)cc3)oc2C)CC1,-60.6
10,CCc1cc(=O)oc2c(C)c(OCC(=O)NCCCN3CCOCC3)ccc12,-31.8
11,CCc1cc2c(=O)[nH]c(Cc3ccc(OC)cc3)nc2s1,2.16
12,CCOc1ccc(NC(=O)c2ccccc2CO)cc1,16.2
13,CCOC(=O)C1=C(COC(=O)c2cccs2)NC(=O)NC1C (stereo not drawn),6.08
14,CN(Cc1ccccc1)c1nc2c(c(=O)n(C)c(=O)n2C)n1CCSc1ncccn1,-13.7
15,O=C(Nc1ccccc1)c1ccccc1Oc1ccc(C(F)(F)F)cc1[N+](=O)[O-],9.75
16,O=C(O)c1ccc(/C=C/c2nc3ccccc3c(=O)[nH]2)cc1,17.5
17,CCN1CCCC1Cn1cnc2c([nH]c3ccc(OC)cc32)c1=O (stereo not drawn),-66.1
18,COc1cccc(NC(=O)c2ccc(OC(F)(F)F)cc2)c1,1.07
19,Cc1ccc(NC(=O)CN(C)C(=O)c2nn(C)c(=O)c3ccccc23)cc1,-35.7
20,CCC(C)NC(=O)CSc1nnc(-c2cc(-c3cccs3)nc3ccccc23)o1 (stereo not drawn),-0.833
21,COc1ccc(-c2nc(CN3CCC(C(=O)NC4CCN(Cc5ccccc5)CC4)CC3)c(C)o2)cc1OC,1.67
22,O=C1OC(N2CCN(C/C=C/c3ccccc3)CC2)c2ccccc21 (stereo not drawn),9.57
23,O=C(C[n+]1ccc(C(=O)N/N=C/c2ccc(OCc3ccccc3)cc2)cc1)c1ccccc1.[Br-],1.3
24,Cc1nc2ccc([N+](=O)[O-])cc2c(=O)n1Cc1cccc(Br)c1,-4.24

row,SMILES,"hERG current change (%, negative = inhibition) at 10uM [%]"
1,O=C(COC(=O)c1ccc(O)cc1)Nc1ccc2[nH]c(=O)[nH]c2c1,2.48
2,Cn1c(=O)cc(OCC(=O)N2CCN(Cc3ccc4c(c3)OCO4)CC2)c2ccccc21,-33.4
3,O=[N+]([O-])c1ccc(N2CCCCC2)cc1N1CCOCC1,-11.3
4,O=C(NCc1ccco1)c1sc2ccccc2c1Cl,-9.84
5,COc1ccc(CC(=O)N(C)CC(=O)Nc2ccccc2SC)cc1,8.56
6,CCC(=O)N(CCC(c1ccccc1)c1ccco1)Cc1cccs1 (stereo not drawn),-15.9
7,CCc1ccc(CNC(=O)c2ccc(NC(=O)C3=CSCCO3)cc2)cc1,-23
8,CC(CCN1C(Nc2ccccc2)=NC[C@@H]1C)c1ccccc1 (stereo partly drawn),-52.4
9,O=C(CSc1nc2ccccc2[nH]1)N1CCN(c2ccccc2)CC1,-0.235
10,COc1ccccc1CNS(=O)(=O)c1cc2c3c(c1)CCN3C(=O)CC2,-4.02
11,CCN(CCCNC(=O)C1CCC(=O)N1Cc1ccccc1Cl)c1cccc(C)c1 (stereo not drawn),-64.5
12,CCOc1ccccc1N1CCN(C(=O)c2cc3c(C)cc(C)cc3[nH]2)CC1,-4.74
13,CCOc1cc(C2NC(=O)NC2=O)ccc1O (stereo not drawn),17.4
14,COc1cc(C(=O)OCCCN(C)C)cc(OC)c1OC.Cl,4.69
15,CCOc1ccc(C(C(=O)NC2CCCC2)N(C(=O)c2snc(C(N)=O)c2N)C2CCCC2)cc1 (stereo not drawn),-51.1
16,O=C(N/N=C/c1cc(Br)cs1)c1ccc2c(c1)OCCO2,10.2
17,Cc1ccc(N2CC(c3nc4ccccc4n3C)CC2=O)cc1 (stereo not drawn),-21.5
18,CCOC(=O)C1(CC2CC2)CCN(Cc2cn[nH]c2-c2cccc(F)c2)CC1,-91.6
19,CCCOc1ccc(N2C(=O)CC(NCC#N)C2=O)cc1 (stereo not drawn),2.57
20,Cc1ccc(S(=O)(=O)N2CCCCC2)cc1C(=O)c1nccn1C,-2.56
21,Cc1[nH][nH]c(=O)c1C(c1ccc([N+](=O)[O-])cc1)c1c(C)[nH][nH]c1=O,23.9
